Data from PMC7862700, “An all-to-all approach to the identification of sequence-specific readers for epigenetic DNA modifications on cytosine”.

Experiments:
Assay in all cases: DAPPL (digital affinity profiling via proximity ligation, sequencing); 10 mM Tris-HCl pH 7.5, 50 mM NaCl, 1 mM DTT, 4% glycerol, room temperature, 30 min; GST-TFs on glutathione beads, 16-mer random dsDNA library, 0.1% formaldehyde crosslink after washing; high values mean tight binding
Conditions in all cases: protein: recombinant; tags: N-terminal GST; dsDNA, one strand shown
FLI1 = target: T1, FLI1 (Homo sapiens, UniProt Q01543 1-452)
T1 sequence: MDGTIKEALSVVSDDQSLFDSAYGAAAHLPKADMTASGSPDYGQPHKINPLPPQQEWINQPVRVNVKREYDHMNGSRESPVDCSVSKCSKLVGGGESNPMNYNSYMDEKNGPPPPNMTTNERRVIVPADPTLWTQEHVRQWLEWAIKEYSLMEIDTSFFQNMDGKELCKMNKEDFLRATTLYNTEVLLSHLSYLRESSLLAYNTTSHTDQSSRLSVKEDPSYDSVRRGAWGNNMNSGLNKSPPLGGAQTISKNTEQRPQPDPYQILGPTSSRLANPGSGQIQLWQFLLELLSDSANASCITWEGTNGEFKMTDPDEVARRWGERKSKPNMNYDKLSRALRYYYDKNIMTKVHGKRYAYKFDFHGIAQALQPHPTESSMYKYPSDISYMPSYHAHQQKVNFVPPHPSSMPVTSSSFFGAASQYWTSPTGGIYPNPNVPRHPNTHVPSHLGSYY
Procedure, shortened: (§1)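 Binding signal is each hexamer's read frequency for a factor divided by its frequency in the tag-only sample. The factors were GST-fused human transcription factors from yeast, captured on glutathione beads, DNA-barcoded and pooled with that sample. Pools were incubated with 200 nmole of a random double-stranded 16-mer DNA library in Tris/NaCl/DTT/glycerol buffer at room temperature for 30 min, then washed, crosslinked with 0.1% formaldehyde, proximity-ligated with BsaI/T4 ligase (1 h, 37 °C), PCR-amplified and sequenced on an Illumina NextSeq500.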

ELK1 = target: T2, ELK1 (Homo sapiens, UniProt P19419 1-428)
T2 sequence: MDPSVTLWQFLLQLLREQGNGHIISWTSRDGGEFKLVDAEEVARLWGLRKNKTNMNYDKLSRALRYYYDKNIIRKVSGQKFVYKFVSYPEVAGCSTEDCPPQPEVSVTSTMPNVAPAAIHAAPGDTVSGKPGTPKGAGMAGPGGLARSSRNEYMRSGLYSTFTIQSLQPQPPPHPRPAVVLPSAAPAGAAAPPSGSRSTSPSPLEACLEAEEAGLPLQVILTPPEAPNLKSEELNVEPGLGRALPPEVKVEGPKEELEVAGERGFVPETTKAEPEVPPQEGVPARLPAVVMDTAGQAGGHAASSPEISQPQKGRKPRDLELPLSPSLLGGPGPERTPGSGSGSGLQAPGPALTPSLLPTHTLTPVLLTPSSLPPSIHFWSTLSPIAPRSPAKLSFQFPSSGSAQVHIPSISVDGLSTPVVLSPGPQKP
Procedure, shortened: as §1

GABPA = target: T3, GABPA (Homo sapiens, UniProt Q06546 1-454)
T3 sequence: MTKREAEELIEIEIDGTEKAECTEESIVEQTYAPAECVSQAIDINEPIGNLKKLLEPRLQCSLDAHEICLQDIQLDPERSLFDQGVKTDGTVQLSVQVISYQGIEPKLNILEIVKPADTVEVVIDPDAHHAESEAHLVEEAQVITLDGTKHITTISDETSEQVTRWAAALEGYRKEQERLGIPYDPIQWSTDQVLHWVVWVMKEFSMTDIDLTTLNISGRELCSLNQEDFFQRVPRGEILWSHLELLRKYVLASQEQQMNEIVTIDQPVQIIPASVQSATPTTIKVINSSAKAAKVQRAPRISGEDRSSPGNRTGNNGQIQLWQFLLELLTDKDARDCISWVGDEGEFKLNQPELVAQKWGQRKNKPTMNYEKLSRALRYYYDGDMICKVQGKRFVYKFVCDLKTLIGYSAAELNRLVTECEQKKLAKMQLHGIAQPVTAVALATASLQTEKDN
Procedure, shortened: as §1

ERG = target: T4, ERG (Homo sapiens, UniProt P11308 1-479)
T4 sequence: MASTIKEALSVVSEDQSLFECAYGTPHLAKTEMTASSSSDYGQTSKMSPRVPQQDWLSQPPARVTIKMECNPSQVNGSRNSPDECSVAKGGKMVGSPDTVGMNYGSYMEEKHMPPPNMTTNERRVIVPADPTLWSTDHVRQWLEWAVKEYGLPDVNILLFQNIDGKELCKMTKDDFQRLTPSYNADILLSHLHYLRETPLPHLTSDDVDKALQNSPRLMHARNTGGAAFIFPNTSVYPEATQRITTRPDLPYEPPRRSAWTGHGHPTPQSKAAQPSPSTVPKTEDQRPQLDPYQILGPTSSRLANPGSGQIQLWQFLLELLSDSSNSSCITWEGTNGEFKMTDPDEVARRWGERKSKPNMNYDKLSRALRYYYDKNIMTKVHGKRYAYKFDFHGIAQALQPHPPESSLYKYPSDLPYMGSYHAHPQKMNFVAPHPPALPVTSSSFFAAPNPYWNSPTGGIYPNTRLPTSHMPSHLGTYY
Procedure, shortened: as §1

ELF1 = ELF1 (Homo sapiens, UniProt P32519 1-619)
Procedure, shortened: as §1

EHF = target: T5, EHF (Homo sapiens, UniProt Q9NZC4 1-300)
T5 sequence: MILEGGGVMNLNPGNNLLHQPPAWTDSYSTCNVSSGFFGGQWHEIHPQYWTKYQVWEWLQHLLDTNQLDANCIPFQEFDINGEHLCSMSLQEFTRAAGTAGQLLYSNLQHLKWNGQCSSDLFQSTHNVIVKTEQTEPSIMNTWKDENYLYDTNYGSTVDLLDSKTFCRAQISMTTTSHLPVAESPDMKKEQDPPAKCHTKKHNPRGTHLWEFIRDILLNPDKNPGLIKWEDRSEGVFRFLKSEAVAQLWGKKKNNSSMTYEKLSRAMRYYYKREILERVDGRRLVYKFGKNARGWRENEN
Procedure, shortened: as §1

SPI1 = SPI1 (Homo sapiens, UniProt P17947 1-270)
Procedure, shortened: as §1

SPIB = SPIB (Homo sapiens, UniProt Q01892 1-262)
Procedure, shortened: as §1

ELK3 = target: T6, ELK3 (Homo sapiens, UniProt P41970 1-407)
T6 sequence: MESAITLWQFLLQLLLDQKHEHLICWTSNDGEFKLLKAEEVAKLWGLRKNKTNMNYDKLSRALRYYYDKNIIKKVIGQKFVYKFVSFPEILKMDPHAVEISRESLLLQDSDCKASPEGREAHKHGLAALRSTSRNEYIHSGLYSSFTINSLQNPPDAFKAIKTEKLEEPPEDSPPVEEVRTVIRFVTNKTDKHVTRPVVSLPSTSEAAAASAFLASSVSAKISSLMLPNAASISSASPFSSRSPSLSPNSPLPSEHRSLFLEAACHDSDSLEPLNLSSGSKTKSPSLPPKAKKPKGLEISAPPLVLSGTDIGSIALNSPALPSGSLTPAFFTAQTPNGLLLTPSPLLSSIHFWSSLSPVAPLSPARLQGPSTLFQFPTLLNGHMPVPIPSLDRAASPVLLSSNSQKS
Procedure, shortened: as §1

ELF1, sequence (P32519 whole entry): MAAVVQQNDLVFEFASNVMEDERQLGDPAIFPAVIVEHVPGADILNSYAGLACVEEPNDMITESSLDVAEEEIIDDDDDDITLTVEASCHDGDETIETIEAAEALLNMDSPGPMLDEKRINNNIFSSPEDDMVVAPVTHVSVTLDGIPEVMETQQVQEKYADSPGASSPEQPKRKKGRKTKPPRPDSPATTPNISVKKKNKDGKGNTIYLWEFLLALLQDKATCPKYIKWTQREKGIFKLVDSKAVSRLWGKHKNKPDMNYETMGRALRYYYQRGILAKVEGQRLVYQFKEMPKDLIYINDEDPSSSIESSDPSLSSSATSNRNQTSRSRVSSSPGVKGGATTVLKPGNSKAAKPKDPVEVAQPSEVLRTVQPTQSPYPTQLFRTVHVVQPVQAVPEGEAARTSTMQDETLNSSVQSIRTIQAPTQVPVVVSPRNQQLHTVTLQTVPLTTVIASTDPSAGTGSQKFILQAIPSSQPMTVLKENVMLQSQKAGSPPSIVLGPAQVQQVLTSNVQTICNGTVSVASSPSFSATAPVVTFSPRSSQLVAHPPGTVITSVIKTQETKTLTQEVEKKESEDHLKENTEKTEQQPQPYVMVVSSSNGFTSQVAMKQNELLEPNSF
SPIB, sequence (Q01892 whole entry): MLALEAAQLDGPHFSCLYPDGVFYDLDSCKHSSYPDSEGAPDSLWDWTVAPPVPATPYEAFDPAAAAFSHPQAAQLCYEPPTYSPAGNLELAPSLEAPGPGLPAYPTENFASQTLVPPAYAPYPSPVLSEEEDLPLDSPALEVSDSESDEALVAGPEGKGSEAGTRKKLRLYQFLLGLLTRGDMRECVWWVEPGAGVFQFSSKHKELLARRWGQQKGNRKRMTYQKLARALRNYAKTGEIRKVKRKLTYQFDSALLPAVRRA

Row | Sequence | binding signal (FLI1) | binding signal (ELK1) | binding signal (GABPA) | binding signal (ERG) | binding signal (ELF1) | binding signal (EHF) | binding signal (SPI1) | binding signal (SPIB) | binding signal (ELK3)
1 | TTCTGC | 1.54 fold enrichment (6-mer frequency, TF over GST control) | 1.49 fold enrichment (6-mer frequency, TF over GST control) | 1.4 fold enrichment (6-mer frequency, TF over GST control) | 1.32 fold enrichment (6-mer frequency, TF over GST control) | 1.52 fold enrichment (6-mer frequency, TF over GST control) | 1.46 fold enrichment (6-mer frequency, TF over GST control) | 1.5 fold enrichment (6-mer frequency, TF over GST control) | 1.34 fold enrichment (6-mer frequency, TF over GST control) | 1.39 fold enrichment (6-mer frequency, TF over GST control)
2 | TCTTGG | 1.44 fold enrichment (6-mer frequency, TF over GST control) | 1.35 fold enrichment (6-mer frequency, TF over GST control) | 1.52 fold enrichment (6-mer frequency, TF over GST control) | 1.38 fold enrichment (6-mer frequency, TF over GST control) | 1.28 fold enrichment (6-mer frequency, TF over GST control) | 1.48 fold enrichment (6-mer frequency, TF over GST control) | 1.35 fold enrichment (6-mer frequency, TF over GST control) | 1.4 fold enrichment (6-mer frequency, TF over GST control) | 1.4 fold enrichment (6-mer frequency, TF over GST control)
3 | TGGCTA | 1.15 fold enrichment (6-mer frequency, TF over GST control) | 1.23 fold enrichment (6-mer frequency, TF over GST control) | 1.24 fold enrichment (6-mer frequency, TF over GST control) | 1.17 fold enrichment (6-mer frequency, TF over GST control) | 1.22 fold enrichment (6-mer frequency, TF over GST control) | 1.19 fold enrichment (6-mer frequency, TF over GST control) | 1.2 fold enrichment (6-mer frequency, TF over GST control) | 1.31 fold enrichment (6-mer frequency, TF over GST control) | 1.14 fold enrichment (6-mer frequency, TF over GST control)
4 | AACTGC | 1.34 fold enrichment (6-mer frequency, TF over GST control) | 1.47 fold enrichment (6-mer frequency, TF over GST control) | 1.32 fold enrichment (6-mer frequency, TF over GST control) | 1.32 fold enrichment (6-mer frequency, TF over GST control) | 1.42 fold enrichment (6-mer frequency, TF over GST control) | 1.33 fold enrichment (6-mer frequency, TF over GST control) | 1.45 fold enrichment (6-mer frequency, TF over GST control) | 1.41 fold enrichment (6-mer frequency, TF over GST control) | 1.25 fold enrichment (6-mer frequency, TF over GST control)
5 | TTTTTG | 1.43 fold enrichment (6-mer frequency, TF over GST control) | 1.29 fold enrichment (6-mer frequency, TF over GST control) | 1.38 fold enrichment (6-mer frequency, TF over GST control) | 1.33 fold enrichment (6-mer frequency, TF over GST control) | 1.4 fold enrichment (6-mer frequency, TF over GST control) | 1.27 fold enrichment (6-mer frequency, TF over GST control) | 1.54 fold enrichment (6-mer frequency, TF over GST control) | 1.5 fold enrichment (6-mer frequency, TF over GST control) | 1.4 fold enrichment (6-mer frequency, TF over GST control)
6 | AGCTAC | 1.13 fold enrichment (6-mer frequency, TF over GST control) | 1.11 fold enrichment (6-mer frequency, TF over GST control) | 1.16 fold enrichment (6-mer frequency, TF over GST control) | 1.13 fold enrichment (6-mer frequency, TF over GST control) | 1.15 fold enrichment (6-mer frequency, TF over GST control) | 1.22 fold enrichment (6-mer frequency, TF over GST control) | 1.17 fold enrichment (6-mer frequency, TF over GST control) | 1.19 fold enrichment (6-mer frequency, TF over GST control) | 1.18 fold enrichment (6-mer frequency, TF over GST control)
7 | CTTGGG | 1.24 fold enrichment (6-mer frequency, TF over GST control) | 1.38 fold enrichment (6-mer frequency, TF over GST control) | 1.36 fold enrichment (6-mer frequency, TF over GST control) | 1.29 fold enrichment (6-mer frequency, TF over GST control) | 1.26 fold enrichment (6-mer frequency, TF over GST control) | 1.14 fold enrichment (6-mer frequency, TF over GST control) | 1.29 fold enrichment (6-mer frequency, TF over GST control) | 1.39 fold enrichment (6-mer frequency, TF over GST control) | 1.47 fold enrichment (6-mer frequency, TF over GST control)
8 | TATGGC | 1.19 fold enrichment (6-mer frequency, TF over GST control) | 1.29 fold enrichment (6-mer frequency, TF over GST control) | 1.26 fold enrichment (6-mer frequency, TF over GST control) | 1.27 fold enrichment (6-mer frequency, TF over GST control) | 1.24 fold enrichment (6-mer frequency, TF over GST control) | 1.1 fold enrichment (6-mer frequency, TF over GST control) | 1.12 fold enrichment (6-mer frequency, TF over GST control) | 1.18 fold enrichment (6-mer frequency, TF over GST control) | 1.16 fold enrichment (6-mer frequency, TF over GST control)
